Test results taken from PubChem BioAssay AID1159580 (chemical genetic matrix, 2015).
Hit rate of the full screen: of about 5,500 compounds, about 2,000 (36%) were called active. Roughly 18% stayed inconclusive and do not appear here. Cut-off read from the data, not from the text of the source: active = normalized growth mostly below about 0.91 (no sharp cut-off); inconclusive = no clear call, values can overlap the other calls; inactive = mostly above about 0.92. Some of the results follow.

Assay: chemical genetic growth profiling, strain panel (AID 1159580);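 note: tested at 20 µM; growth read once vehicle control cultures reached saturation at 30 °C; 1 = growth at the plate median or of vehicle wells; lower values mean less growth of the strain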
Settings: S. cerevisiae deletion strains, growth OD

Measured: normalized growth

CN(C)C(N)=NCCC[C@H](N)C(=O)O
inactive: locus YAL013W, strain DEP1, stronger effect = lower value 1 | locus YAL040C, strain CLN3, stronger effect = lower value 0.998 | locus YCL061C, strain MRC1 (second series), stronger effect = lower value 1.01 | locus YDR150W, strain NUM1, stronger effect = lower value 0.997 | locus YDR363W, strain ESC2, stronger effect = lower value 1.04 | locus YER002W, strain NOP16, stronger effect = lower value 0.979 | locus YJR075W, strain HOC1, stronger effect = lower value 1.01 | locus YMR307W, strain GAS1, stronger effect = lower value 1.01 | locus YNL128W, strain TEP1, stronger effect = lower value 0.988 | locus YNL175C, strain NOP13, stronger effect = lower value 1 | locus YNL197C, strain WHI3, stronger effect = lower value 1.02 | locus YNL224C, strain SQS1, stronger effect = lower value 0.984 | locus YOR083W, strain WHI5 (second series), stronger effect = lower value 0.988 | locus YPL055C, strain LGE1, stronger effect = lower value 1.03 | locus YPL241C, strain CIN2, stronger effect = lower value 1
